The full ranking holds about 4,500 sequences; the median of “log2 normalized fluorescence” is about -0.34, and the highest 2% start at about 3.3. This excerpt belongs to a sample that is enriched for the highest values.
These sequences were tested against MAX:MAX (p21) (human, UniProt P61244-2 1-151) (assay: protein-binding microarray (anti-MAX antibody); PBM: 15 mM Tris-HCl pH 7.5, 100 mM KCl, 0.075% NP40, 7.5 mM beta-mercaptoethanol, 375 ng/ul BSA, 8 ng/ul poly(dA-dT):(dA-dT), 550 ng complex, 60 min, room tempe; high values mean tight binding). Conditions: protein: recombinant; tags: 6xHis; chain copies: 2; label: 3' end of printed strand (linker) attached to glass slide; dsDNA, one strand shown.
Sequence of MAX:MAX (p21) (P61244 other isoform, or with tags, fused parts or gaps): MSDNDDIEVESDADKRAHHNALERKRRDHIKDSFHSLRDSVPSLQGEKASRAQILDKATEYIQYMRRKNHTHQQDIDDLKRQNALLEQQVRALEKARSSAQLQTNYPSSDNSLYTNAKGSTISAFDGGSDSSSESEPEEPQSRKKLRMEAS
Summary of the method: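 A custom Agilent glass array held ~5000 unique 12-nt sequences in triplicate spots, made double-stranded by primer extension. His-tagged human MYC:MAX or MAX:MAX dimers (550 ng, produced in E. coli) were applied for 60 min at room temperature in Tris-KCl buffer, pH 7.5, with NP40, BSA and poly(dA-dT) competitor. Anti-MAX and secondary antibodies detected bound protein, with scanning at 543 nm, and binding is given as log2 normalized fluorescence.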
“CCGGCTAGCACGTGTTTTTAATAGCTAAGATTACTATATCGACG” was tested, and the binding signal was 3.52 log2 normalized fluorescence. “CCGGCTGGCACCTGGTATTAATAGCTAAGATTACTATATCGACG” was tested, and the binding signal was 1.88 log2 normalized fluorescence. For “CCGGCTGATCCTACGTATTAATAGCTAAGATTACTATATCGACG”, the binding signal was -0.737 log2 normalized fluorescence. “CCGGCTAACACGTTGTATTAATAGCTAAGATTACTATATCGACG” was tested, and the binding signal was 3.12 log2 normalized fluorescence. With “CCGGCTGACAAGTTGTATTAATAGCTAAGATTACTATATCGACG” the binding signal was -0.304 log2 normalized fluorescence. With “CCGGCGGACACGTGGTATTAATAGCTAAGATTACTATATCGACG” the binding signal was 3.33 log2 normalized fluorescence. In the case of “CCGGCGCAAACGTGGTATTAATAGCTAAGATTACTATATCGACG”, the binding signal is reported as 2.98 log2 normalized fluorescence. For “CCGGCTAACACGTCGTATTAATAGCTAAGATTACTATATCGACG”, the binding signal was 2.38 log2 normalized fluorescence. “CCGGCTGACACGTGGCCTTAATAGCTAAGATTACTATATCGACG” was tested, and the binding signal was 3.37 log2 normalized fluorescence. With “CCGGCTGACACGTAACATTAATAGCTAAGATTACTATATCGACG” the binding signal was 1.37 log2 normalized fluorescence. In the case of “CCGGCTTACATGTGGAATTAATAGCTAAGATTACTATATCGACG”, the binding signal is reported as 3.25 log2 normalized fluorescence. “CCGGCCCGCACGTGGTATTAATAGCTAAGATTACTATATCGACG” was tested, and the binding signal was 3.03 log2 normalized fluorescence. In the case of “CCGGCTGACATACAGTATTAATAGCTAAGATTACTATATCGACG”, the binding signal is reported as 0.345 log2 normalized fluorescence. “CCGGCCGACACGCGGTTTTAATAGCTAAGATTACTATATCGACG” was tested, and the binding signal was 3.18 log2 normalized fluorescence. In the case of “CCGGCTCACACGTGGTATTAATAGCTAAGATTACTATATCGACG”, the binding signal is reported as 3.33 log2 normalized fluorescence. With “CCGGCTGAGGAGAGGTATTAATAGCTAAGATTACTATATCGACG” the binding signal was -0.732 log2 normalized fluorescence. With “CCGGCTGCCACGAGGAATTAATAGCTAAGATTACTATATCGACG” the binding signal was 3.34 log2 normalized fluorescence. With “CCGGCTTGCACGTGGTTTTAATAGCTAAGATTACTATATCGACG” the binding signal was 3.23 log2 normalized fluorescence. With “CCGGCTGACACGTGGCTTTAATAGCTAAGATTACTATATCGACG” the binding signal was 3.04 log2 normalized fluorescence. “CCGGCTGAGACACGGTATTAATAGCTAAGATTACTATATCGACG” was tested, and the binding signal was 0.481 log2 normalized fluorescence. With “CCGGCCGACCCGTGGTTTTAATAGCTAAGATTACTATATCGACG” the binding signal was 2.34 log2 normalized fluorescence. In the case of “CCGGCAGACATGTGGTGTTAATAGCTAAGATTACTATATCGACG”, the binding signal is reported as 3.1 log2 normalized fluorescence. In the case of “CCGGCCAGCACGTGGTATTAATAGCTAAGATTACTATATCGACG”, the binding signal is reported as 3.24 log2 normalized fluorescence. “CCGGCTGACATCCCGTATTAATAGCTAAGATTACTATATCGACG” was tested, and the binding signal was 0.192 log2 normalized fluorescence. “CCGGCCCACACGTGGTATTAATAGCTAAGATTACTATATCGACG” was tested, and the binding signal was 2.95 log2 normalized fluorescence. For “CCGGCTGAGTGTCGGTATTAATAGCTAAGATTACTATATCGACG”, the binding signal was -0.348 log2 normalized fluorescence. In the case of “CCGGCTGAGTGGCTGTATTAATAGCTAAGATTACTATATCGACG”, the binding signal is reported as 0.1 log2 normalized fluorescence. In the case of “CCGGCAGACACGAGGTTTTAATAGCTAAGATTACTATATCGACG”, the binding signal is reported as 3.03 log2 normalized fluorescence. In the case of “CCGGCGTATACGTGGTATTAATAGCTAAGATTACTATATCGACG”, the binding signal is reported as 1.62 log2 normalized fluorescence.

Source: paper PMC5515408, “Sequence-specific DNA binding by MYC/MAX to low-affinity non-E-box motifs”
